Sampled rows, rich in hits. Any-hit rate of the full collection: about 7.4%.
Rab9 promoter act = activators of Rab9 promoter; 2.8% of 320,000 active; Huh7 Rab9 promoter-luciferase reporter, luminescence, 24 h; Potency, µM (top dose mostly 9.22 µM), inactives show at the highest dose activation, negative = inhibition, usual class: activators; AID 485297; further: % of control where 0% means no effect; nearly all actives have a fitted effect of over 60% in size
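Huh7 cells stably carrying a Rab9 promoter-luciferase reporter, 1500 cells per well in OP-MEM I with 10% FBS, treated with compound 24 hours at 37C. Luciferase activity read by luminescence after 10 minutes with Amplite reagent.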
FLuc modulator = firefly luciferase modulation, counter-screen for miR-21 project; 6.9% of 360,000 active; purified FLuc, Km substrates, luminescence inhibition; P08659; Potency, µM (series often up to 57.5 µM), for the others: top-dose activity change, negative = inhibition, most hits filed as inhibitors;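 further: plate controls were vehicle for no effect and reference inhibitor for full effect; nearly all actives have a fitted effect of over 55% in size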
Target sequence (P08659 whole entry, looked up): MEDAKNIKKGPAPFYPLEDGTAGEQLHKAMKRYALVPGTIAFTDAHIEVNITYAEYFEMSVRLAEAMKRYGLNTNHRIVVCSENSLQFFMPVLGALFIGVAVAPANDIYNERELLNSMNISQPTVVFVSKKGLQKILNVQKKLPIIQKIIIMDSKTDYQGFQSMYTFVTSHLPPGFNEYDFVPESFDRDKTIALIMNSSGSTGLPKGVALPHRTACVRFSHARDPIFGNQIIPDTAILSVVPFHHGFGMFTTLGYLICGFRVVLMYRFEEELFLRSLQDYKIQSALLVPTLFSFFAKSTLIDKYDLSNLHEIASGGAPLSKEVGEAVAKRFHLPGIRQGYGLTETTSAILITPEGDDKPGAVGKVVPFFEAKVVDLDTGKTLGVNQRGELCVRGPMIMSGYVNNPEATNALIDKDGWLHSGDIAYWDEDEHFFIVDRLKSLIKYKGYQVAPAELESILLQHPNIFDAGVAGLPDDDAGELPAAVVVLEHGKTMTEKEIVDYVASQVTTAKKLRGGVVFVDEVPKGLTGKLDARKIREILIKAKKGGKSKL
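Biochemical qHTS of compounds, final roughly 60 µM downward over six points, against 10 nM purified firefly luciferase using Km concentrations of substrates (10 uM D-luciferin, 10 uM ATP) in Tris acetate pH 7.5 buffer; luminescence output.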
KinaseGlo FLuc = blocks Kinase-Glo luciferase, a counter-screen artifact; Kinase-Glo luciferase, ATP luminescence, 8 min; Potency, µM (doses to about 38.3 µM), for inactives: at the highest dose activity change, negative = inhibition, actives largely listed as inhibitors; 0.28% of 200,000 active; AID 1379; further: on the % scale 0 is the no-effect control and ±100 the full control effect; nearly all actives have a fitted effect of over 60% in size
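Compounds were added to a substrate mix at pH 7.2 (50 mM imidazole, 10 uM ATP, within the enzyme's linear range), followed by Kinase-Glo detection reagent; luminescence was measured after 8 minutes at ambient temperature.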
SMN2 splice enh = increases expression of the SMN2 splice variant; HEK293 SMN2-luciferase splicing reporter, luminescence, 30-36 h; Potency, µM (doses to about 46.1 µM), for the others: at the highest dose activity change, positive = activation, usual class: activators; 2.8% of 210,000 active; further: % of control where 0% means no effect; nearly all actives have a fitted effect of over 55% in size
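HEK293 cells carry an SMN2 […]–luciferase reporter in which exon 7 inclusion puts luciferase in frame. Cells were plated 10-12 h before compound addition, then incubated 30-36 h at 37C. ONE-Glo luminescence was read; sodium butyrate at 4.5 mM final served as control.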
NPC1 promoter act = activators of NPC1 promoter | Huh7 NPC1 promoter luciferase reporter, 24 h | 2.4% of 320,000 active | Potency, µM (series often up to 9.22 µM), without a hit: at the top dose activation, most hits filed as activators; further: % of control where 0% means no effect; nearly all actives have a fitted effect of over 60% in size
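Compounds in DMSO were transferred onto Huh7 NPC1-luciferase reporter cells pre-incubated 2 h; after 24 h at 37 °C, Amplite reagent was dispensed and luminescence recorded 10 min later.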
ELG1 genotoxic = genotoxicity induction in ELG1-luciferase HEK293T cells; HEK293T ELG1-luciferase reporter, luminescence, 16 h; Potency, µM (series often up to 46 µM), for the others: at the top dose activity change, positive = activation, usual class: activators; 1.3% of 330,000 active; AID 504466; further: % of control where 0% means no effect; nearly all actives have a fitted effect of over 60% in size
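Quantitative HTS format in 1536-well plates. HEK293T ELG1-luciferase reporter cells receive test compound and are incubated 16 hr at 37 °C, 5% CO2; ONE-Glo added, 30 min room temperature, then luminescence read.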
Active calls of the source: *; ? = inconclusive; . = no result given; [ ] = remark or other dose. The call rests on the fitted dose curve; in most records, active means well fitted curve in the direction sought with a large enough effect; inconclusive means small, poorly fitted or top-dose-only effect, or another doubt; inactive means no such curve, though single readings can be large; an effect the other way counts as inactive or inconclusive. Potency means the concentration at half of the fitted maximal effect.

SMILES	Rab9 promoter act	FLuc modulator	KinaseGlo FLuc	SMN2 splice enh	NPC1 promoter act	ELG1 genotoxic
O=C1OC(c2cccs2)=N/C1=C/c1ccc(-c2cccc(C(=O)O)c2)o1	-3%	24µM*	1%	6%	3%	?
Cc1ccccc1OCC(=O)OCC(=O)c1ccc(OC(=O)c2ccccc2)cc1	-2%	0%	-5%	-6%	-1%	1%
CSc1cccc(NC(=O)Nc2ccccc2OCc2cc(=O)n3cc(C)ccc3n2)c1	.	3µM*	.	.	.	.
COc1cccc(NC(=O)Nn2cnnc2)c1	0%	2%	.	.	-2%	1%
Cc1ccc(-n2nnnc2CNC(=O)c2ccccc2)cc1C	.	-2%	.	.	.	.
O=C(O)CCc1ccc(S(=O)(=O)Nc2ccccc2C(=O)NCCc2ccccc2)cc1	3.2µM*	19µM*	.	.	2.2µM*	?
CCn1cc(C2=NC(C(C)C)CO2)c2ccccc21 (stereo not given)	-1%	-14%	0%	15%	-3%	?
COc1ccc(NC(=O)c2ccc3c(c2)OCO3)cc1Cl	1.4µM*	1.9µM*	-10%	14µM*	0.89µM*	?
C=CCn1c(C)cc(C(=O)CN2C(=O)c3ccccc3S2(=O)=O)c1C	-35%	1.5µM*	.	.	-32%	-4%
CC(=O)Nc1cc(Cl)c(N=Cc2ccc(O)cc2O)cc1Cl	0%	5%	2%	14%	3%	3%
Cc1nc(N)sc1C(=O)N1N=N1	0%	-4%	.	.	1%	1%
COc1cc(SC)ccc1C(=O)NCCNC(=O)c1nonc1N	-2%	2%	.	.	-1%	2%
COc1cc(OC)cc(C(=O)Nc2ccc3c(c2)OCCO3)c1	3.2µM*	3µM*	.	10µM*	4µM*	?
CC(C)CC1NC(=O)N(CC(=O)Nc2ccc3c(c2)OCCO3)C1=O (stereo not given)	1%	.	.	.	-1%	0%
Cc1ccc(C(=O)Nc2sc3c(c2C(=O)O)CCCC3)o1	?	12µM*	.	.	?	4%
COc1ccccc1N1CCN(C2CCCN(C(=O)CC(F)(F)F)C2)CC1 (stereo not given)	2%	0%	.	.	-7%	-2%
O=C(Nc1ccc(Cl)cc1)/C(=C/c1cccc(O)c1)c1nc2ccccc2s1	-15%	?	4%	-105%	-9%	-17%
Cc1cc(O)c(C(=O)/C=C/c2ccc(C(C)C)cc2)c(=O)o1	2.8µM*	3.4µM*	.	.	?	?
COc1ccc(Nc2nc3ccccc3c3nnc(C)n23)cc1Cl	.	24µM*	.	0%	.	.
CC1CCCN(CCCNC(=O)c2ccc(N3CCCC3=O)cc2)C1 (stereo not given)	1%	1%	.	.	2%	4%
C=CC[C@]12CCc3ccccc3C1N(c1ccc(C(=O)OCC)cc1)C2=O (stereo not given in full)	-2%	-9%	.	.	-2%	-4%
Cc1occc1C(=O)N/N=C/c1ccc(Br)s1	2.8µM*	15µM*	-28%	.	?	?
O=C(NCc1ccncc1)Nc1cccc(Cl)c1	11%	-15%	-3%	20%	8%	5%
COc1ccc(OC)c(Nc2nc(=O)c3cccnc3s2)c1	-14%	17µM*	11µM*	3%	-33%	8%
CCOC(=O)c1c(NC(=O)CCS(=O)(=O)c2ccccc2)sc2c1CCN(C(C)C)C2	-5%	-2%	.	.	2%	-5%
SMILES	Rab9 promoter act	FLuc modulator	KinaseGlo FLuc	SMN2 splice enh	NPC1 promoter act	ELG1 genotoxic
COc1ccc(/C=C2/SC(=S)N(CCCC(=O)N3CCN(C)CC3)C2=O)cc1	-7%	21µM*	.	.	-5%	1%
O=C(NNC(=O)c1ccc(Cl)cc1Cl)c1csc(-c2cccnc2)n1	17%	5.4µM*	.	.	25%	3%
CC(C)c1ccc(-c2c(C#N)c(N)nc(SCC(=O)N3CCCCCC3)c2C#N)cc1	0%	-2%	5%	-18%	-2%	7%
Cc1cc(C)cc(NC(=O)CSc2nnc(-c3ccccc3C)o2)c1	?	.	1%	18%	?	13%
COc1ccc(N2CCN(C(=O)COc3ccc4ccccc4c3)CC2)cc1	-1%	-2%	-2%	1%	-3%	0%
Cc1c(Cl)cccc1NC(=O)Cn1c(=O)n(Cc2nc(-c3ccccc3)no2)c(=O)c2cc3c(cc21)OCO3	.	-8%	.	.	.	.
Cc1c(/C=N\NC(=O)C2COc3ccccc3O2)c2ccccc2n1C (stereo not given)	-27%	?	2%	15%	-9%	15%
O=C(Nc1ccc(Cl)c(Cl)c1)Nc1ccccc1O	4µM*	6µM*	.	.	4µM*	?
CCOc1ccc(NC(=O)c2ccccc2SC)cc1	?	17µM*	.	.	?	?
O=C1Nc2ccccc2/C1=N/N=C/c1cccc(O)c1	1%	?	.	.	14%	3%
CCOc1cc(/C=C(/NC(C)=O)C(=O)O)cc(Cl)c1OCc1cccc(Br)c1	0%	-4%	.	.	-5%	1%
N#Cc1ccc(-c2cccnc2)nc1SCC(=O)c1ccccc1	3.2µM*	?	.	.	?	15%
O=[N+]([O-])c1ccc2oc(-c3ccccc3)nc2c1	2.2µM*	?	-13%	16µM*	?	?
COc1ccc(CCN2C(=O)CSC2c2ccc(F)cc2)cc1 (stereo not given)	-3%	0%	.	.	-4%	-3%
Oc1ccccc1N1CCN(c2ccc3ccccc3n2)CC1	0.4µM*	5.4µM*	.	.	1.3µM*	?
CC(C)(C)c1ccc(C(=O)Nc2nnc3n2CCS3)cc1	.	6µM*	.	.	.	.
CC1=NN(c2ccccc2)C(=O)C1C(=O)c1ccccc1 (stereo not given)	-3%	-13%	2%	-4%	-1%	-5%
Cc1ccc2nc(-c3ccc(N4C(=N)SC5CS(=O)(=O)CC54)cc3)sc2c1 (stereo not given)	2.8µM*	8.5µM*	.	.	?	?
N#CC1=C(N)N2C(=C(C#N)C1c1ccccc1)Sc1ccccc12 (stereo not given)	5%	-5%	-3%	?	5%	9%
CCc1ccc(NC(=O)CSc2nnc3[nH]c(=O)cc(-c4ccccc4)n23)cc1	.	1.5µM*	.	.	.	.
COc1cc(NS(=O)(=O)c2ccc(NC(=O)c3ccc(Cl)cc3Cl)cc2)nc(OC)n1	.	?	.	7%	.	.
COC(=O)CCn1nnc(-c2ccc(C(C)C)cc2)n1	-28%	12µM*	1%	-22%	-19%	-5%

Screening data deposited in PubChem by National Center for Advancing Translational Sciences (NCATS).
